Holding throughout (format): functional
Experiment [1] relates to Plasmodium falciparum. The experiment in a line: GSK_TCMDC: Inhibition of Plasmodium falciparum 3D7 in whole red blood cells, using parasite LDH activity as an index of growth. Test compounds present at 2uM.
The subject of experiment [2] is Plasmodium falciparum. Nature of the experiment: GSK_TCMDC: Inhibition of Plasmodium falciparum Dd2 in whole red blood cells, using parasite LDH activity as an index of growth. Test compounds present at 2uM.
Experiment [3] deals with HepG2. Nature of the experiment: GSK_TCMDC: Percent inhibition of human HepG2 cell line. Test compounds present at 10uM.

The structures appear in SMILES notation.

As to `CC(C)(C)C1CC(=O)CC2C(=O)N(c3ccc(Br)cc3)C(=O)C21` (configuration not stated), the Inhibition in experiment [1] worked out at 94%; in experiment [2], 7%; in experiment [3], 0%.
As for `CC(C)(CNC(=O)C1CCN(CCOc2ccc(Cl)cc2)CC1)c1nc(-c2ccc(Cl)c(O)c2)c(-c2ccncc2)[nH]1.Cl`, the Inhibition came to 100% in experiment [1], 5% in experiment [2] and 40% in experiment [3].
The corresponding values for `Oc1ccc(Cl)cc1CN1CCCC(COC(c2ccc(F)cc2)c2ccc(F)cc2)C1` (configuration not stated) are 98%, 100% and 20%.
In the same order, the values of `O=C(CN(c1cccc(C(F)(F)F)c1)S(=O)(=O)c1ccc(Cl)cc1)NCCC(c1ccccc1)c1ccccc1` are 94%, 50% and 14%.
The corresponding values for `COCCSc1nc2scc(C)c2c(=O)n1Cc1cccc(OC)c1` are 92%, 33% and 0%.
On to `N#Cc1ccc(N/C(=N\c2ccc(-c3ccccc3)cc2)NCc2cccnc2)c(O)c1`, for which the figures for the Inhibition in experiment [1], in experiment [2] and in experiment [3] were 100%, 46% and 2%, respectively.
With `CC(C)(C)OC(=O)NCc1ccc(Nc2nnc(-c3ccc(OCC(=O)NCc4cc(C(F)(F)F)cc(C(F)(F)F)c4)c([N+](=O)[O-])c3)o2)cc1`, the Inhibition in experiment [1] amounted to 97%; in experiment [2], 92%; in experiment [3], 24%.
Regarding `Cl.O=c1cc(NCCCNCc2ccc(Cl)c(Cl)c2)[nH]c2cc(Cl)ccc12`, the Inhibition in experiment [1] is reported as 95%; in experiment [2], 51%; in experiment [3], 1%.
Take `COc1ccc2nccc(CCC3(O)CCC(NCc4cc5c(cc4F)SCC(=O)N5)CC3)c2c1` (configuration not stated): the Inhibition worked out at 87% in experiment [1], 48% in experiment [2] and 9% in experiment [3].
In the same order, the values of `CS(=O)(=O)Cc1ccc(Nc2nccc(-c3c(-c4cccc(NC(=O)c5c(F)cccc5F)c4)nn4ccccc34)n2)cc1` are 99%, 75% and 78%.
As to `Cc1ccccc1N1CCN(c2ccc(C(=O)NC3CC3)cn2)CC1.O=C(O)C(F)(F)F`, the Inhibition in experiment [1] is given as 96%; in experiment [2] it was 96%; in experiment [3] it was 14%.
Turning to `COc1cccc(CN2CCC(N3CCc4cc(NC(=O)c5cc(C)on5)ccc43)C2)c1OC` (configuration not stated), the Inhibition in experiment [1] came to 93%; in experiment [2], 92%; in experiment [3], 9%.
On to `CCCCCCCc1c(C)nc2cc(OC)ccc2c1O`, for which the Inhibition in experiment [1] amounted to 99%; in experiment [2] it was 98%; in experiment [3], 5%.
Take `Nc1cc(/C=C/c2ccc([N+](=O)[O-])o2)nc2ccccc12`: the figures for the Inhibition in experiment [1], in experiment [2] and in experiment [3] were 93%, 81% and 100%, respectively.
As to `c1ccc(-c2[nH]c3ccccc3c2CN2CCC(N3CCCCC3)CC2)nc1`, the Inhibition in experiment [1] worked out at 100%; in experiment [2] it was 82%; in experiment [3], 13%.
The corresponding values for `CCc1ccccc1N1CCN(CCCCNC(=O)c2ccc(NC(=O)c3ccc(Cl)cc3)cc2)CC1` are 96%, 4% and 21%.
In the same order, the values of `Cc1cc(Cl)c(S(=O)(=O)NC2CCCC2)cc1OCC(=O)NC1CCCCC1` are 97%, 91% and 19%.
The corresponding values for `O=C(N[C@H](Cc1ccc(Cl)cc1)C(=O)N1CCN(c2ccnc3cc(Cl)ccc23)CC1)[C@H]1Cc2ccccc2CN1.O=C(O)C(F)(F)F` are 85%, 41% and 16%.
Consider `OCCOCCNCc1cccc(C#Cc2cc3ncnc(Nc4ccc(OCc5cccc(F)c5)c(Cl)c4)c3s2)n1`, for which the Inhibition in experiment [1] came to 96%; in experiment [2] it was 46%; in experiment [3] it was 35%.
The corresponding values for `Cc1ccnc(-n2c(C)cc(C=C3SC(=Nc4ccccc4)N(Cc4ccco4)C3=O)c2C)c1` are 99%, 98% and 0%.
Regarding `COc1ccc2nc(N3CCN(C(=O)OC(C)(C)C)CC3)nc(NCCCc3ccccc3)c2c1`, the Inhibition is 100% in experiment [1], 95% in experiment [2] and 9% in experiment [3].
The corresponding values for `CC(ON1C(N)=NC(N)=NC1(C)C)c1ccccc1` (configuration not stated) are 96%, 58% and 65%.
The corresponding values for `CC(C(=O)OCCOCn1cnc2c(=O)[nH]c(N)nc21)N(C)C(=O)OC(C)(C)C` (configuration not stated) are 87%, 0% and 28%.
With `O=c1[nH]nc(-c2ccc(N3CCCC3)c([N+](=O)[O-])c2)c2ccccc12`, the values for the Inhibition in experiment [1], in experiment [2] and in experiment [3] were 100%, 39% and 2%, respectively.
For `O=C(Nc1cccc(-c2ccc(-c3nc4cc(C(F)(F)F)ccc4[nH]3)cc2)c1)c1ccncc1`, the Inhibition was 100% in experiment [1], 90% in experiment [2] and 79% in experiment [3].
In the same order, the values of `Cl.Oc1cccc(-c2nc3cc(C4=NC5CCCCC5N4)ccc3[nH]2)c1` (configuration not stated) are 98%, 97% and 0%.
Turning to `CC(=O)Nc1cccc(/C=C/C(=O)N2CCC(N3CCCCC3)CC2)c1`, the Inhibition in experiment [1] was 96%; in experiment [2], 0%; in experiment [3] it was 1%.
Consider `Cc1ccc(C2CC(c3cccs3)=NN2C(=O)c2ccc(Br)o2)cc1` (configuration not stated), for which the Inhibition in experiment [1] amounted to 99%; in experiment [2], 69%; in experiment [3] it was 11%.
On to `CC(=O)Nc1ccc(OCCN(CC(C)C)c2ccc(C(F)(F)F)c(C#N)c2)c(Cl)c1`, for which the Inhibition in experiment [1] turned out to be 96%; in experiment [2] it was 95%; in experiment [3], 13%.
